Test results reported in PubChem BioAssay AID1159580 (chemical genetic matrix, 2015).
Where “and” joins values, the source holds several entries; their conditions need not be identical. Identical values can stand only once. Screen size: about 5,500 compounds; about 2,000 (36%) were called active. Another 18% or so got no clear call; they are omitted. No stated cut-off is given here; in the data, active means normalized growth mostly below about 0.91 (no sharp cut-off); inconclusive means no clear call, values can overlap the other calls; inactive means mostly above about 0.92. The list shows a part of the results.

Assay: chemical genetic growth profiling, strain panel (AID 1159580);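 further: tested at 20 µM; growth read once vehicle control cultures reached saturation at 30 °C; 1 = growth at the plate median or of vehicle wells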
Conditions: S. cerevisiae deletion strains, growth OD

Measured: normalized growth

O=C(O)c1cc2cc(F)ccc2[nH]1
inactive: locus YAL013W, strain DEP1, stronger effect = lower value 1 | locus YAL021C, strain ccr4, stronger effect = lower value 0.961 | locus YAL026C, strain drs2, stronger effect = lower value 0.992 | locus YAL030W, strain snc1, stronger effect = lower value 0.998 | locus YAL040C, strain CLN3, stronger effect = lower value 0.969 | locus YBL061C, strain skt5, stronger effect = lower value 0.99 | locus YBR009C, strain hhf1, stronger effect = lower value 1.01 | locus YBR021W, strain FUR4, stronger effect = lower value 0.99 | locus YBR023C, strain chs3, stronger effect = lower value 0.996 | locus YBR171W, strain sec66, stronger effect = lower value 0.97 | locus YBR229C, strain ROT2, stronger effect = lower value 0.982 | locus YBR231C, strain swc5, stronger effect = lower value 0.991 | locus YBR279W, strain paf1, stronger effect = lower value 0.976 | locus YCL011C, strain gbp2, stronger effect = lower value 0.975 | locus YCL016C, strain dcc1, stronger effect = lower value 0.994 | locus YCL029C, strain bik1, stronger effect = lower value 1.02 | locus YCL061C, strain MRC1 (second series), stronger effect = lower value 0.99 | locus YCL061C, strain MRC1, stronger effect = lower value 0.971 | locus YCL069W, strain vba3, stronger effect = lower value 0.975 | locus YCR088W, strain abp1, stronger effect = lower value 0.971 | locus YDL005C, strain med2, stronger effect = lower value 0.97 | locus YDL035C, strain GPR1, stronger effect = lower value 1.02 | locus YDL040C, strain nat1, stronger effect = lower value 0.979 | locus YDL074C, strain BRE1, stronger effect = lower value 1.03 | locus YDL101C, strain DUN1, stronger effect = lower value 1.02 | locus YDL134C, strain PPH21, stronger effect = lower value 1.01 | locus YDL185W, strain tfp1, stronger effect = lower value 1.01 | locus YDL192W, strain arf1, stronger effect = lower value 1.02 | locus YDR001C, strain nth1, stronger effect = lower value 0.978 | locus YDR069C, strain doa4, stronger effect = lower value 1 | locus YDR101C, strain arx1, stronger effect = lower value 1.01 | locus YDR137W, strain rgp1, stronger effect = lower value 0.968 | locus YDR150W, strain NUM1, stronger effect = lower value 1.01 | locus YDR159W, strain sac3, stronger effect = lower value 0.995 | locus YDR162C, strain NBP2, stronger effect = lower value 1.02 | locus YDR195W, strain ref2 0.966 | locus YDR297W, strain sur2, stronger effect = lower value 0.975 | locus YDR318W, strain mcm21, stronger effect = lower value 1.02 | locus YDR334W, strain swr1, stronger effect = lower value 0.945 | locus YDR335W, strain msn5, stronger effect = lower value 0.99 | locus YDR388W, stronger effect = lower value 1.01 | locus YDR392W, strain spt3, stronger effect = lower value 0.933 | locus YDR502C, strain sam2, stronger effect = lower value 1.02 | locus YEL003W, strain gim4, stronger effect = lower value 0.978 | locus YEL037C, strain rad23, stronger effect = lower value 0.981 | locus YEL061C, strain CIN8 (second series), stronger effect = lower value 0.979 | locus YEL061C, strain CIN8, stronger effect = lower value 1.01 | locus YER002W, strain NOP16, stronger effect = lower value 0.966 | locus YER015W, strain faa2, stronger effect = lower value 0.981 | locus YER016W, strain bim1, stronger effect = lower value 0.994 | locus YER110C, stronger effect = lower value 1.02 | locus YER111C, strain swi4, stronger effect = lower value 1.01 | locus YER155C, strain BEM2 (second series), stronger effect = lower value 0.993 | locus YER155C, strain BEM2, stronger effect = lower value 1 | locus YER167W, strain BCK2, stronger effect = lower value 1.01 | locus YFR010W, strain ubp6, stronger effect = lower value 0.978 | locus YGL078C, strain dbp3, stronger effect = lower value 1.01 | locus YGL086W, strain mad1, stronger effect = lower value 1.02 | locus YGL167C, strain pmr1, stronger effect = lower value 0.982 | locus YGL173C, strain kem1, stronger effect = lower value 0.987 | locus YGL227W, strain vid30, stronger effect = lower value 0.989 | locus YGL240W, strain doc1, stronger effect = lower value 1.01 | locus YGL248W, strain PDE1, stronger effect = lower value 1.01 | locus YGL253W, strain hxk2, stronger effect = lower value 1 | locus YGR078C, strain PAC10, stronger effect = lower value 0.984 | locus YGR135W, strain pre9, stronger effect = lower value 1.02 | locus YGR229C, strain SMI1, stronger effect = lower value 1.01 | locus YGR252W, strain gcn5, stronger effect = lower value 1.03 | locus YHR013C, strain ard1, stronger effect = lower value 0.99 | locus YHR027C, strain rpn1, stronger effect = lower value 0.977 | locus YHR030C, strain SLT2, stronger effect = lower value 1.01 and 1.02 | locus YHR079C, strain IRE1 (second series), stronger effect = lower value 1.02 | locus YHR079C, strain IRE1, stronger effect = lower value 0.988 | locus YHR094C, strain hxt1, stronger effect = lower value 1.02 | locus YHR129C, strain ARP1, stronger effect = lower value 1 | locus YHR142W, strain chs7, stronger effect = lower value 0.949 | locus YHR200W, strain rpn10, stronger effect = lower value 1.03 | locus YIL066C, strain RNR3, stronger effect = lower value 1.01 | locus YIL073C, strain SPO22, stronger effect = lower value 1.09 | locus YIL125W, strain kgd1, stronger effect = lower value 1.01 | locus YIR030C, strain dcg1, stronger effect = lower value 1.02 | locus YJL092W, strain hpr5, stronger effect = lower value 0.968 | locus YJL095W, strain BCK1 (second series), stronger effect = lower value 0.987 | locus YJL095W, strain BCK1, stronger effect = lower value 1.01 and 0.997 | locus YJL115W, strain asf1, stronger effect = lower value 0.962 | locus YJL129C, strain trk1, stronger effect = lower value 0.979 | locus YJL134W, strain LCB3, stronger effect = lower value 1.01 | locus YJL154C, strain vps35, stronger effect = lower value 0.967 | locus YJL164C, strain tpk1, stronger effect = lower value 0.972 | locus YJL166W, strain qcr8, stronger effect = lower value 1 | locus YJL168C, strain set2, stronger effect = lower value 1.02 | locus YJL187C, strain SWE1 (second series), stronger effect = lower value 1.01 | locus YJL187C, strain SWE1, stronger effect = lower value 0.981 | locus YJR043C, strain POL32, stronger effect = lower value 1.01 | locus YJR066W, strain TOR1, stronger effect = lower value 0.93
